SMILES strings stand for the structures. Records with an inconclusive call do not appear. Unmarked numbers belong to inactive results. Calls of active or inactive are those of the source. Calls follow the shape of the dose curve; as a rule, active = well fitted activation curve with a large enough effect; inconclusive = small, poorly fitted or top-dose-only effect; inactive = flat fitted curve, though single readings scatter.

A word on the inhibition: it is the relative decrease from the control value, in per cent.
Potency is read from the fitted curve at half-maximal effect.

A short description of the test: qHTS for Inhibitors of Cell Surface uPA Generation: Confirmatory Assay for Cherry-picked Compounds. As to inhibition: 0% is about no effect. Particulars: cell surface uPA activity generation, qHTS confirmation; series mostly up to 115 µM; inhibition: at the top concentration. In short, it runs like this:
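RAW 264.7 cells at 4000/well, incubated overnight, then treated with compounds. After 24 h at 37 C, viability was read by ATPlite luminescence. An increase in signal indicates blocked uPA-dependent LF entry.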
Background: Quantitative high-throughput screening tests each substance at several concentrations.
For `CC1CC(C)CN(CCCNC(=O)CN2C(=O)CSc3ccc(S(=O)(=O)N4CCOCC4)cc32)C1` (centres undefined), the “inhibition” value is 0.198%. As for `CC(CCc1ccccc1)NC(=O)c1ccc(NC(=O)c2cccc(Br)c2)cc1` (centres undefined), the “inhibition” value was -0.796%. In the case of `CCOC(=O)CN1C(=O)N[C@@H](c2ccco2)C(C(=O)OC)=C1C`, the “inhibition” value was -2.99%. As for `COc1ccc(N2CCN(C3CCN(S(=O)(=O)c4ccc(F)cc4)CC3)CC2)cc1`, the “inhibition” value was -1.08%.

Take `O=C(/C=C/c1cccc(F)c1)Nc1cc(S(=O)(=O)N2CCOCC2)ccc1Cl`: the “inhibition” value was -2.51%. On the same count and under the same terms, with `O=C(NC(=O)c1ccccc1)Nc1cccc(S(=O)(=O)N2CCCCC2)c1` the figure was -0.931%; with `CCN(CC)c1c([N+](=O)[O-])c(=O)sc2ccccc12`, -1.46%. As to `O=C(NCCCn1ccnc1)C(=O)NCC(c1cccnc1)N1CCN(c2ccc(F)cc2)CC1` (centres undefined), the “inhibition” value is -0.766%. Turning to `COC(=O)c1cc(CNC(=O)c2ccc(N3CCCC3)c([N+](=O)[O-])c2)ccc1OC`, the “inhibition” value is -2.35%. On to `Cc1noc(C)c1COc1ccc(C(=O)O)cc1`, for which the “inhibition” value is -1.22%. As for `COc1ccccc1NC(=O)COc1ccc(C(=O)NCc2ccccc2)cc1OC`, the “inhibition” value was -0.346%.

As to `Cc1cc(C)n(C(=O)c2cccc([N+](=O)[O-])c2)n1`, the “inhibition” value was -3.17%.

In the case of `CCC(C(=O)NCc1ccc(C)cc1)c1ccccc1` (centres undefined), the “inhibition” value is 1.34%.

As for `Cn1c(CN2CCCC2)nc2cc(NC(=O)COc3ccccc3)ccc21`, the “inhibition” value was -2.79%. As to `O=C1c2ccccc2[C@@H]2C[C@H](NC34CC5CC(CC(C5)C3)C4)[C@@H](O)CCN12`, the “inhibition” value is -0.982%.

In the case of `Cc1ccc2oc(=O)c3cnn(CC(=O)Nc4ccccc4N4CCN(C)CC4)c3c2c1`, the Potency was 9.27 µM (active). Regarding `COc1ccc(C(=O)NC(=S)Nc2ccc(NC(=O)c3ccco3)cc2)cc1[N+](=O)[O-]`, the “inhibition” value is 0.844%. On to `O=C(NC(=S)Nc1c(F)cc(F)cc1Br)c1ccc2c(c1)OCCO2`, for which the “inhibition” value is 0.29%. `O=C(O)c1ccc(-n2nnnc2SCc2cccc(Br)c2)cc1`: the “inhibition” value is -2.5%. For `CCOc1cc(/C=C(\C#N)C(=O)NCc2cccnc2)ccc1O`, the “inhibition” value was -2.42%. Consider `COCCNC(=S)N(CCc1c(C)[nH]c2ccccc12)Cc1ccco1`, for which the “inhibition” value is -2.32%. For the compound `C=CCn1c(=O)c(C(=O)NCCc2ccc(Cl)cc2)c(O)c2cc(OC)c(OC)cc21`, the “inhibition” value was -0.658%.

As for `CCN1CCCCC(=N/O)/C(=N/O)CCCC1`, the “inhibition” value is 2.88%. As to `Cn1nc(N2CCN(S(=O)(=O)c3ccccc3)CC2)c(=O)n(C)c1=O`, the “inhibition” value was -0.274%.

For the compound `CC1CC(=O)Nc2ccccc2N1C(=O)Cn1cnc2ccc(Br)cc2c1=O` (centres undefined), the “inhibition” value is -0.739%.

In the case of `Cc1ccc(Nc2nc(Cl)c(C=O)s2)cc1`, the “inhibition” value was -3.05%. Take `COc1cccc(NC(=O)c2nnn(CC(=O)Nc3cc(C)cc(C)c3)c2N)c1`: the “inhibition” value was 1.65%. For the compound `CC(Sc1nnc2ccccn12)C(=O)NCc1ccc2c(c1)OCO2` (centres undefined), the “inhibition” value was 0.214%. Turning to `COc1cc(NC(=S)NCCc2ccc(S(N)(=O)=O)cc2)c(OC)cc1Cl`, the “inhibition” value was 7.47%. Same read-out and setting: under `CN(C)CCNC(=O)Nc1ccc([N+](=O)[O-])cc1` stands -1.38%; under `COCCOC(=O)C1=C(C)NC(=O)NC1c1cccc2ccccc12` (centres undefined), 1.45%. The same measure, in the same setting: with `Cc1ccnc(NS(=O)(=O)c2ccc(NC(=O)C3C4C=CC(C4)C3C(=O)O)cc2)n1` (centres undefined) the figure was 1.92%; with `Cc1nc2ncccn2c1-c1csc(Nc2ccc(S(N)(=O)=O)cc2)n1`, -3.4%; with `O=C(CCCC(=O)N(c1cccc(F)c1)C(C(=O)NC1CCCC1)c1ccc(O)cc1)Nc1ccccn1` (centres undefined), -2.36%.

Take `CCCCn1c(SCC(=O)Nc2cc(C(F)(F)F)ccc2Cl)nnc1C(CC)N(C)C` (centres undefined): the Potency was 52.1 µM (active).

`CCC1Nc2ncnc(N3CCCCC3)c2N(Cc2ccc(Cl)cc2)C1=O` (centres undefined): the “inhibition” value is -0.906%. On the same count and under the same terms, under `O=C(NCCS(=O)(=O)N1CCC2(CC1)OCCO2)c1ccc(F)cc1` stands -0.969%; under `CCOc1cc(C(=S)N2CCOCC2)ccc1OC(=O)c1cccc(C)c1`, -3.23%.

As for `NS(=O)(=O)c1ccc(CCNC(=O)c2ccc(Cl)s2)cc1`, the “inhibition” value is 0.106%.

The values are drawn from PubChem BioAssay AID720519 (National Center for Advancing Translational Sciences (NCATS), 2013).
